Experimental data as given in PubChem BioAssay AID588492 (Sanford-Burnham Center for Chemical Genomics, 2011).
In all, about 360,000 compounds went through this assay and about 2,300 (0.64%) were called active.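 The calls were made as follows: active = compounds giving at least 50% protection of heart cells from peroxide-induced death in the single-dose screen, raw or plate-pattern-corrected value; inactive = the rest.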 The entries come from a sample that favours actives as a whole.

Experiment: cardioprotection against H2O2-induced cell death, primary screen, uHTS, H9c2 cells, ATPLite luminescence (AID 588492);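 also: 0% = DMSO wells with peroxide and 100% = DMSO wells without peroxide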
Conditions: H9c2 cardiomyocytes, H2O2 injury protection, 2 h, at 20 µM, hits give high values

| Compound | protection from H2O2 cell death |
| --- | --- |
| CCOC(=O)CNC(=O)CSc1ccc2nnc(-c3cccnc3)n2n1 | -2.8% (inactive) |
| N#C/C(=C\c1ccc(-c2cccc([N+](=O)[O-])c2)o1)C(=O)NCCN1CCOCC1 | 55% (active) |
| O=C(CCS(=O)(=O)Cc1ccccc1)Nc1ccc2c(c1)OCCO2 | 0.6% (inactive) |
| COc1cc2[nH]c(O)c(C=O)c2cc1OC | 4.5% (inactive) |
| CC(=O)c1cccc(-c2cnc3c(NC=O)cc(-c4ccc(N(C)C)cc4)cn23)c1 | 34.4% (inactive) |
| O=C(Nc1ccc(Cl)cc1)c1cccc(OC(=S)N2CCOCC2)c1 | -15.8% (inactive) |
| O=C(CSCc1ccccc1Cl)NNC(=O)c1ccccc1 | 1.3% (inactive) |
| COc1ccc(Cl)cc1S(=O)(=O)N1CCN(CC(=O)C(C)(C)C)CC1 | -8.8% (inactive) |
| COCCNc1ccc(-c2n[nH]c(=O)c3ccccc23)cc1[N+](=O)[O-] | 40.1% (inactive) |
| CCN1C(=O)[C@@H]2[C@@H]3CN(S(=O)(=O)c4ccccc4C)[C@@H](c4ccc(Cl)cc4)[C@@H]3C(=O)C[C@@H]2C1=O | 8.3% (inactive) |
| CNc1nnc(-c2ccco2)s1 | 3.7% (inactive) |
| Cc1nnc(C)c2c(C)n(N)c(C)c12 | 15.4% (inactive) |
| Cc1nc(N2CCN(c3ccccn3)CC2)c2c(C)c(C(=O)Nc3ccc(F)cc3)sc2n1 | 71.4% (active) |
| COc1ccc(-c2cc(NC=O)c3ncc(-c4ccccc4)n3c2)cc1OC | 74.5% (active) |
| Cc1cc(C)n(C(=O)c2ccc(C)c(S(=O)(=O)N3CCOCC3)c2)n1 | 15.2% (inactive) |
| Cc1cccnc1C(NC(=O)C1CCN(Cc2ccc(Cl)c(Cl)c2)CC1)c1ccc(Cl)cc1 (stereo not given) | 4.5% (inactive) |
| COc1ccc(N2C(=O)CNC2=S)cc1 | 5.9% (inactive) |
| O=C(COC(=O)c1cccc(Br)c1)Nc1cccc2c1C(=O)c1ccccc1C2=O | -6.9% (inactive) |
| CC1CCN(C(=O)CN(c2ccc(Oc3ccccc3)cc2)S(C)(=O)=O)CC1 | -13.4% (inactive) |
| O=c1[nH]cnc2c1c(-c1ccccc1)cn2-c1ccc(F)cc1 | -5.8% (inactive) |
| COc1cccc(-c2cc(NC(C)=O)c3ncc(-c4cccc(C(C)=O)c4)n3c2)c1 | 24.1% (inactive) |
| COc1ccc(N(CC(=O)N/N=C/c2cccc3c2OCCO3)S(=O)(=O)c2ccc(NC(C)=O)cc2)cc1 | 26.2% (inactive) |
| Cc1ccc(O)c(/C=N/NC(=O)COc2ccc3c(C)cc(=O)oc3c2)c1 | 38.5% (inactive) |

| Compound | protection from H2O2 cell death |
| --- | --- |
| NC(=O)c1ccsc1NC(=O)COC(=O)Cc1n[nH]c(=O)c2ccccc12 | 78.3% (active) |
| CCOC12CC(C)(C)CC(C)(CC3=C1C(=O)CC(C)(C)C3)C2 (stereo not given) | -0.9% (inactive) |
| CCOc1cc(NS(=O)(=O)c2ccc(OC)cc2)c(OCC)cc1NC(C)=O | -4% (inactive) |
| COc1cccc(/C=C/C(=O)OCC(=O)N2CCN(c3ccccc3)CC2)c1 | 2% (inactive) |
| Cc1nn(C)c(C)c1S(=O)(=O)N1CCC(CO)(Cc2ccc(Cl)cc2)CC1 | -21.2% (inactive) |
| Nc1nc2cc(Cl)ccc2n1N | 1.6% (inactive) |
| O=c1[nH]nc(Cc2ccccn2)c2ccccc12 | 84.4% (active) |
| Cc1ccc2nc(-c3ccc(NC(=O)c4cccnc4)cc3)oc2c1 | 48.1% (inactive) |
| Cc1ccc(NS(=O)(=O)c2ccc3c(c2)NC(=O)CO3)cc1 | -11.5% (inactive) |
| COc1ccc(NC(=O)c2cc3nc(-c4ccccc4)cc(C)n3n2)cc1OC | 36.7% (inactive) |
| CCOc1cccc(-c2nnc(SCC(=O)NC3CC3)n2C)c1 | -1.8% (inactive) |
| COc1ccc(CSc2nnnn2-c2ccc(O)cc2)cc1F | -8.7% (inactive) |
| C[C@@H]1Cn2cnc(C(=O)Nc3ccc(CNC(=O)OC(C)(C)C)cc3)c2C(=O)N1 | -12.9% (inactive) |
| COc1ccc(NC(=O)c2oc3ccc(S(=O)(=O)N4CCOCC4)cc3c2C)cc1 | 52.7% (active) |
| O=C(Nc1ccccc1)c1cc2ccccc2[nH]1 | 3.8% (inactive) |
| COc1ccc(C(=O)NNC(=O)c2cc(C)[nH]n2)cc1 | 7.7% (inactive) |
| CC(C)C1N=C2c3ccccc3N=C(SCC(=O)c3ccc(O)c(O)c3)N2C1=O (stereo not given) | 96.8% (active) |
| CC(C)(C)OC(=O)C[C@@H]1C/C=C\C[C@@H](CC(=O)N(CCO)Cc2ccccc2)C(=O)N[C@H](Cc2ccccc2)COC1=O | 14.2% (inactive) |
| O=C(CN1CCN(S(=O)(=O)c2cc(Cl)ccc2Cl)CC1)c1ccc(O)c(O)c1 | 55.1% (active) |
| CCNC(=O)c1sccc1-n1cccc1 | 5% (inactive) |
| CC(C)(C)OC(=O)C[C@@H]1C/C=C\C[C@@H](CC(=O)N[C@H](CO)Cc2ccccc2)C(=O)NCCOC1=O | 12.4% (inactive) |
| CN=c1scc(-c2cc(OC)ccc2OC)n1/N=C/c1c(C)[nH]c2ccccc12 | 0.4% (inactive) |
| COc1ccc(-c2ccc(C(=O)NC(C)C)c3occc23)c(C)c1 | 5.9% (inactive) |

| Compound | protection from H2O2 cell death |
| --- | --- |
| CN(Cc1c(F)cccc1Cl)C(=O)COC(=O)Cn1cnc2ccccc2c1=O | -4% (inactive) |
| CCCn1c(SCC(=O)c2ccc3c(c2)OCCO3)nnc1C(C)C | 2.3% (inactive) |
| Cc1ccccc1Cn1c(C)c(C(=O)NCc2cccc(C(F)(F)F)c2)sc1=O | -2.6% (inactive) |
| Cc1ccc(S(=O)(=O)/N=C2\C=C(NS(=O)(=O)c3ccc(C)cc3)C(=O)c3ccccc32)cc1 | -17.9% (inactive) |
| CCn1cc(C(=O)N[C@@H](C)C(=O)NCCO)c(=O)c2cc3c(cc21)OCO3 | 3% (inactive) |
| CCOc1ccc2[nH]c(=O)c(CN(CCCO)S(=O)(=O)c3ccc(F)cc3)cc2c1 | 18.6% (inactive) |
| Nc1c(N(CCO)C(=O)C2CCCCC2)c(=O)[nH]c(=O)n1Cc1ccccc1 | -1.8% (inactive) |
| CC1CCC2(CC1)NC(=O)N(CC(=O)c1cccn1C)C2=O (stereo not given) | 7.1% (inactive) |
| C#Cc1cc(N2CCN(C(=O)c3ccoc3)CC2)n2nc(-c3cccc(Cl)c3)cc2n1 | 84.5% (active) |
| CC(C)(C)OC(=O)N1CCN(C(=O)c2[nH]c(C(F)(F)F)nc2-c2ccccc2)CC1 | -1.1% (inactive) |
| CC(=NNC(=S)N1CCCCCC1)c1ccccn1 | -14.3% (inactive) |
| c1ccc(-c2cn3c(n2)CCc2ccc4cccnc4c2-3)cc1 | 61.6% (active) |
| CC1(C)OC(=O)C2=C(CC(c3ccccc3)OC2CCc2ccccc2)O1 (stereo not given) | -19.2% (inactive) |
| CC1(C(=O)NS(=O)(=O)Cc2cccc(Cl)c2)CCN1C(=O)Cc1ccccc1 (stereo not given) | -2.8% (inactive) |
| CCOc1cc(N2CCOCC2)c(OCC)cc1NC(=O)COc1cccc2cccnc12 | 50.1% (active) |
| O=C(Nc1cccc(-c2nc3ccccc3[nH]2)c1)c1ccc(C(=O)Nc2cccc(-c3nc4ccccc4[nH]3)c2)cc1 | 49.1% (active) |
| CC(OC(=O)CNC(=O)c1cccc(F)c1)C(=O)NC1CCCCC1C (stereo not given) | 2% (inactive) |
| COc1ccc(CN2CCC(c3nc4ccc(Cl)cc4[nH]3)CC2)cc1 | -3.8% (inactive) |
| CC1(C)Cc2c(C#N)c(SCc3nc4ccccc4[nH]3)nc(N3CCOCC3)c2CO1 | 50.1% (active) |
| Cc1nonc1OCCn1nnnc1N | -1.7% (inactive) |
| Cc1ccc(S(=O)(=O)N(C)CC(=O)OCC(=O)Nc2ccccc2)cc1 | -0.1% (inactive) |
| COc1ccc2c(c1)C(NS(=O)(=O)OCC(Cl)(Cl)Cl)CCC2 (stereo not given) | -4.5% (inactive) |
| COc1ccc(C(C(=O)NCc2ccccc2)N(Cc2cccs2)C(=O)c2cnccn2)cc1 (stereo not given) | 79.8% (active) |

| Compound | protection from H2O2 cell death |
| --- | --- |
| CC1CCN(S(=O)(=O)c2nnc(NC(=O)COc3ccccc3F)s2)CC1 | -6.3% (inactive) |
| COC(=O)c1ccc2nc(-c3ccc(Cl)cc3)c(Cc3cccc(F)c3)n2c1 | -2.7% (inactive) |
| CCNC(=O)C1(C)CCCN1C(=O)c1ccc(N(C)C)cc1 (stereo not given) | 0.7% (inactive) |
| O=C(COc1nsnc1N1CCOCC1)Nc1ccccc1Cl | 1.1% (inactive) |
| COc1ccc(CN(C)C(=O)c2cc(-c3ccc(C)cc3C)nc3ccccc23)c(OC)c1OC | 48.9% (inactive) |
| O=C1OCCC1=COCCCCOC=C1CCOC1=O | 3% (inactive) |
| Cc1ccc(S(=O)(=O)N2CCCC2C(=O)OCc2nc3sc(C)c(C)c3c(=O)[nH]2)cc1 (stereo not given) | 34.2% (inactive) |
| O=C(NCc1ccco1)c1cc(-c2cccnc2)nc2ccc(Cl)cc12 | 74% (active) |
| COc1ccc(S(=O)(=O)N2CCN(C(=S)NCC3CCCO3)CC2)cc1OC (stereo not given) | -4.4% (inactive) |
| Cn1nnnc1-c1cc(Cl)cc(Cl)c1 | -2.9% (inactive) |
| COc1ccc(CC(=O)NCC(=O)N/N=C/c2cc(Br)ccc2OC)cc1 | 52.8% (active) |
| COc1ccc(CCNc2cc(C)nc3c(-c4ccc(Cl)cc4)c(C)nn23)cc1OC | 0.4% (inactive) |
| CCCCn1nc(C(=O)OCC(=O)Nc2sccc2C(N)=O)c2ccccc2c1=O | 29.8% (inactive) |
| Cc1cc(C)c(C(N)=O)c(Cl)n1 | 0.4% (inactive) |
| Cc1ccc(S(=O)(=O)N2CCC(C(=O)N[C@@H](C)C(=O)NCCc3ccccc3)CC2)cc1 | 2% (inactive) |
| COc1cc(-c2nnc(NC(=O)CS(=O)(=O)c3ccc(Cl)cc3)o2)cc(OC)c1OC | 6.5% (inactive) |
| O=C1NC[C@@H](c2ccccc2)OC(=O)[C@H](Cc2ccc(F)cc2)CC/C=C/C[C@H]1CC(=O)N(CCO)Cc1ccccc1 | 61.8% (active) |
| Cn1c(SCC(=O)N/N=C/c2ccc(O)c(O)c2)nc2ccccc21 | 70.9% (active) |
| COc1cccc(CNc2nc3cc(-c4csc5ccccc45)sc3c(=O)n2C)c1 | -3.9% (inactive) |
| COC(=O)c1ccc(C(NC(=O)OCc2ccccc2)/C(C)=C/[C@@H](C)C(=O)NCc2ccc(OC)c(OC)c2)cc1 (stereo not given in full) | 52% (active) |
| CN1CCN(c2ccc(CNS(=O)(=O)c3cccc(F)c3)cc2)CC1 | 7.1% (inactive) |
